High-throughput results as filed in PubChem.
Sa ugtP lethal: growth inhibition of ugtP-null S. aureus, primary screen, RN4220 ugtP deletion, OD600; growth inhibition, % (test concentration not listed); 330,000 tested, 0.54% active; 16 h; in the data active = growth inhibition above about 68%;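 also: plate controls were untreated wells for no effect and antibiotic for full effect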
RN4220 kill: growth inhibition of S. aureus RN4220, primary screen, OD600. 16 h. inhibition, % (concentration not given with the values). 330,000 tested, 0.33% active. AID 1259311, 2017; in the data active = inhibition above about 85%;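 also: plate controls were untreated cells for no effect and reference antibiotic for full effect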
PriA SSB inh: inhibitors of Klebsiella pneumoniae PriA binding to SSB C-terminal tail, primary screen, biochemical, AlphaScreen | 430,000 tested, 0.6% active | AlphaScreen SSBct-PriA binding, biotinylated peptide | PriA–SSB C-terminal tail interaction (Klebsiella pneumoniae) | inhibition, % at 33 µM; in the data active = inhibition mostly above about 37%, no sharp cut-off; inactive = mostly below about 20%;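 also: plate controls were negative control peptide for no effect and reference peptide for full effect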
An asterisk follows results filed as active; · = not tested or not shown; + = active, no number. Only some compounds are listed: those with a hit (about 1% of all), similar ones and a draw of the others.

SMILES | Sa ugtP lethal | RN4220 kill | PriA SSB inh
N=c1c2c(n(Cc3ccc([N+](=O)[O-])cc3)c3c1CCC3)CCCC2 | 8 | 0 | -1
Cc1nc(-c2ccccc2Cl)sc1CNC(=O)[C@@H]1CCC(=O)N1 | · | · | -6
COc1cccc2sc(N(CCCn3ccnc3)C(=O)c3ccco3)nc12 | · | · | 57*
CCCCCCCOC(=O)C[N+](C)(C)CCOC1CC2CCC1(C)C2(C)C (stereo not drawn) | 100* | 100* | -23
COc1ccc(-c2nsc(SCC(=O)Nc3ccc(Br)cc3)n2)cc1 | · | · | -25
CN(C)S(=O)(=O)N1C2CCC1CC(S(=O)(=O)c1ccccc1)C2 (stereo not drawn) | · | · | -2
Cc1nc(NCCNC(=O)C2CCCO2)cc(Nc2ccccn2)n1 (stereo not drawn) | · | · | -17
Cc1ccccc1C(=O)NCc1nccc(N(C)C)n1 | · | · | -1
CNc1nc(-c2c[nH]c3ccccc23)cs1 | -13 | 8 | 52*
Cc1cccc(Nc2nc(-c3ccccn3)cs2)n1 | -25 | 28 | 95*
COc1cnc(-c2ccccn2)nc1Sc1c(Cl)cccc1Cl | 39 | 5 | -6
O=C(Nc1cc(Cl)cc(Cl)c1)N1CCCC1 | 92 | 91* | -11
COc1ccc(-c2csc3c(=O)n(CC#N)cnc23)cc1OC | · | · | -14
Cn1cc(NC(=O)N(CCO)CCO)c2ccccc21 | · | · | 7
COC(=O)c1cccc(NC(=S)Nc2ccc(Cl)c(Cl)c2)c1 | 90* | 100* | -9
O=C(Cc1ccc(Br)cc1)Nc1ccc(-c2ccc3nncn3n2)cc1 | · | · | -9
COc1ccc(C(=O)NCCc2nnc3ccc(SCc4cccc(C(F)(F)F)c4)nn23)cc1 | · | · | -17
CCN(CC)c1nc2cc(C(=O)OC)ccc2c(=O)n1Cc1ccc(C)cc1 | · | · | -41
CN(C)c1ncc(NS(=O)(=O)c2ccccc2F)c(N(C)C)n1 | · | · | -4
O=C(/C=C/c1cccs1)NC(=S)Nc1ccccc1 | + | 97 | 7
O=C(Nc1ccc2c(c1)OCO2)N1CCCC(c2nnc(Cc3ccc(F)cc3)o2)C1 (stereo not drawn) | · | · | 12
COc1cc(-c2nc(CSc3nc(-c4ccncc4)cc(=O)[nH]3)c(C)o2)cc(OC)c1OC | · | · | -6
COc1ccc(-c2cnc(C(=O)Nc3nc4ccccc4[nH]3)o2)cc1 | · | · | -6
Cc1ccc(NS(=O)(=O)c2ccc3c(c2)NC(=O)CCS3)c(C)c1 | 96* | 98* | -9
O=C1CCC(=O)N1Cc1csc(Nc2c(F)cccc2F)n1 | · | · | -9
SMILES | Sa ugtP lethal | RN4220 kill | PriA SSB inh
Clc1ccc(CSC(Cn2ccnc2)c2ccc(Cl)cc2Cl)cc1 (stereo not drawn) | 85 | 97* | 12
O=C(COc1ccc(Cl)cc1Cl)Nc1ccc(S(=O)(=O)N2CCOCC2)cc1 | · | · | 60*
O=C(Nc1nnc(-c2ccc(Br)o2)o1)C12CC3CC(CC(C3)C1)C2 | · | · | -10
CN(C)CCCN1c2ccccc2Sc2ccc(Cl)cc21 | -13 | 0 | 29
Cc1cc(C)c2[nH]c(O)c(N=Nc3ccc(C(=O)O)cc3)c2c1 | 85* | 90* | -5
COCCN1CCCc2ccc(NS(=O)(=O)c3ccc(Cl)cc3)cc21 | · | · | 25
O=C(ON=CC1=C(Cl)c2ccccc2CC1)c1ccc(F)cc1 | -3 | 0 | -8
CN(C)C1C(=O)C(C(N)=O)=C(O)[C@@]2(O)C(=O)C3=C(O)c4c(O)cccc4[C@@](C)(O)C3CC12 (stereo partly drawn) | 100* | 100* | ·
CC(C)(C)c1ccc(-c2csc(NC(=O)c3cc(-c4ccccc4)nc4ccccc34)n2)cc1 | · | · | -3
CCN(CC)CCSc1ccc(NC(=O)c2ccccc2F)nn1 | · | · | -3
N#CC(c1ccccc1)c1ccc2c(C(F)(F)F)cc(C(F)(F)F)nc2n1 (stereo not drawn) | 12 | 7 | 77*
COc1cccc(C(=O)Nc2cc(C)nn2-c2nc3c(cnn3-c3ccc(C)cc3)c(=O)[nH]2)c1OC | · | · | 3
NC(=NOC(=O)C1CCCCC1)c1ccncc1 | · | · | -7
CN=c1scc(-c2ccc(OC)cc2)n1N=C(C)c1cccnc1 | 26 | 14 | 44*
O=C(NCCSc1ccccc1)c1ccc(Br)cc1 | 5 | -5 | -34
Cc1cc(C)cc(-n2ccnc2SCC(=O)Nc2ccc(F)cc2F)c1 | · | · | 47*
CCc1nnc(NC(=O)c2cccnc2SC)s1 | -1 | -2 | -4
Cc1ccc(-n2nc(-c3ccccc3)cc2Nc2ccccc2N)cc1 | 12 | 2 | 36
CN1C(=O)c2cc(NS(=O)(=O)Cc3ccccc3F)ccc2Oc2ccccc21 | · | · | 9
Cc1cc(C(=O)NCCn2nc(-c3cccnc3)n(C3CC3)c2=O)no1 | · | · | -13
NC(=O)c1snnc1-c1ccccc1 | -2 | 2 | -2
CC(C)CN(C1CCS(=O)(=O)C1)S(=O)(=O)c1ccc(Cl)c([N+](=O)[O-])c1 (stereo not drawn) | · | · | 41*
O=C(O)c1ccc2c(n1)NCCC2 | · | · | 94*
O=C(O)CCN1C(=O)/C(=C/c2ccc(-c3nc4ccccc4s3)o2)SC1=S | 1 | 99* | 0
CC1CCN(C2=C(NS(=O)(=O)c3ccc(Br)cc3)C(=O)c3ccccc3C2=O)CC1 | -28 | -13 | 70*
SMILES | Sa ugtP lethal | RN4220 kill | PriA SSB inh
O=C(Nc1ccc(Nc2ccc(-n3cccn3)nn2)cc1)Nc1cccc(F)c1 | · | · | 36*
O=C(NC(Nc1nc2ccc([N+](=O)[O-])cc2s1)(C(F)(F)F)C(F)(F)F)c1ccccc1Cl | 99* | 100* | 9
CCOC(=O)Cn1c(=NC(=O)c2ccc([N+](=O)[O-])s2)sc2cc(Br)ccc21 | · | · | -7
Cc1onc(-c2c(Cl)cccc2Cl)c1COC(=O)c1ccc([N+](=O)[O-])cc1 | 8 | 3 | 19
CC(C)CN(C1CCS(=O)(=O)C1)S(=O)(=O)c1ccc2ccccc2c1 (stereo not drawn) | 2 | 4 | -6
CNc1nc(-c2ccccn2)cs1 | · | · | 118*
CC(C)c1nn(CC(N)=O)c(=O)c2c1cnn2-c1ccccc1 | · | · | 11
COC(=O)c1ccc(CSc2nc(C)cc(C(F)(F)F)n2)cc1 | · | · | 38*
O=C(N[C@H]1CCN(c2ccc(-c3ccccc3F)nn2)C1)c1cccs1 | · | · | 0
Cc1ccccc1-n1c(-c2ccc([N+](=O)[O-])cc2)nc2ccccc2c1=O | 0 | 2 | 29
O=S(=O)(NCCNc1ccc(Nc2ccccn2)nn1)c1ccccc1Cl | · | · | 89*
CC(Nc1cc(N2CCNCC2)ccc1[N+](=O)[O-])c1ccccc1 (stereo not drawn) | -6 | -4 | 13
CCC(=O)N1CCCC1c1nc2ccccc2n1CCOc1ccc(Cl)cc1 (stereo not drawn) | · | · | -15
COc1cc(S(N)(=O)=O)c(OC)cc1N | -2 | 5 | -7
CC(C)CCNC(=S)Nc1ccc([N+](=O)[O-])cc1 | -1 | 25 | 6
Cn1c(O)c(C=NN2CCOCC2)c(=O)n(C)c1=S | · | · | -10
CCOC(=O)c1c(N)sc(C)c1-c1ccc(Cl)cc1 | · | · | -11
COc1ccc(NC(=O)c2ccccc2NS(=O)(=O)c2ccc(C)cc2)c([N+](=O)[O-])c1 | · | · | 53*
O=C(NCc1ccc(F)cc1)NCC1CCN(C(=O)c2ccncc2)CC1 | · | · | -16
